We go through 26 compounds from PubChem BioAssay (Tox21).

SMILES strings stand for the structures. Results filed as inconclusive are left out. Where a structure was tested more than once in an assay, its records may differ in their call. Activity calls are given as the source filed them. Unless noted, the call rests on the fitted dose curve; in most records, active means well fitted curve in the direction sought with a large enough effect in the repeat runs; inconclusive means weak or mixed curves; inactive means no such curve, though single readings can be large; an effect the other way counts as inactive or inconclusive.

The target in experiment [1] is Thyrotropin-releasing hormone receptor (Homo sapiens) (UniProt P34981). Nature of the experiment: qHTS assay to identify small molecule agonists of the thyrotropin-releasing hormone receptor (TRHR) signaling pathway (AID 1346891; calls by dose curve;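 further: HEK293 cells expressing TRHR with calcium dye readout; series mostly up to about 58 µM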). Put shortly:
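Compounds were tested as agonists at 15 concentrations, in triplicate, on TRHR-Hek293 cells; calcium-sensitive dye fluorescence was recorded for 3 min following addition.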
For orientation: qHTS replaces the single test concentration by a dilution series.

A short description of experiment [2]: Human pregnane X receptor (PXR) small molecule agonists, qHTS cell viability counter screen (AID 1346977). Further: nearly all actives have a fitted effect of over 50% in size. In outline:
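Viability counter screen: CellTiter-Fluor signal in PXR-Luc HepG2 cells, 24hr compound exposure, 37C, 5% CO2.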

Experiment [3] in a line: Caspase-3/7 induction in HepG2 cells by small molecules, qHTS assay (AID 1346978). Further: nearly all actives have a fitted effect of over 15% in size. In outline:
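Wild-type HepG2 cells (2,000/well) were settled 5 h at 37 C, 5% CO2, then exposed to compounds in DMSO for 17 h. Caspase-3/7 activity was read by luminescence 30 min after adding Caspase-Glo 3/7 reagent at room temperature.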

Experiment [4] can be described thus: Caspase-3/7 induction in CHO-K1 cells by small molecules, qHTS cell viability counter screen (AID 1346979). Further: nearly all actives have a fitted effect of over 35% in size. Put shortly:
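Viability readout by fluorescence (CellTiter-Fluor) on wild-type CHO-K1 cells exposed for 16hr at 37C and 5% CO2 to compounds delivered in DMSO; reagent incubated 1hr before reading.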

The nature of experiment [5]: Caspase-3/7 induction in CHO-K1 cells by small molecules, qHTS assay (AID 1346980). Further: nearly all actives have a fitted effect of over 15% in size. Put shortly:
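Wild-type cells were seeded at 1,500 per well and settled 5 hr at 37 C, 5% CO2, then exposed to DMSO-dissolved compounds for 17 hr. Caspase-Glo 3/7 reagent was added, and luminescence was read after 30min at room temperature.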

Experiment [6] is described as follows: Caspase-3/7 induction in HepG2 cells by small molecules, qHTS cell viability counter screen (AID 1346981). Further: series mostly up to about 92 µM; nearly all actives have a fitted effect of over 30% in size. In outline:
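Steps: seed 2,000 HepG2 cells per well; incubate 5 hr at 37 C; pin-add compounds in DMSO; incubate 16 hr; add CellTiter-Fluor; after 1 hr at 37 C and 5% CO2, read fluorescence.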

The target in experiment [7] is Nuclear receptor subfamily 1 group I member 2 (Homo sapiens) (UniProt O75469). Nature of the experiment: Human pregnane X receptor (PXR) small molecule agonists, qHTS assay (AID 1346982). Further: nearly all actives have a fitted effect of over 35% in size. Further: potency means the concentration at half of the fitted maximal effect. In outline: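 Agonist mode qHTS: PXR-Luc HepG2 cells plated 5 hr before DMSO-dissolved compounds were pinned in, cultured 24 hr at 37 C, 5% CO2; ONE-Glo luminescence readout.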
Experiment [8] has as its target Nuclear receptor subfamily 1 group I member 2 (Rattus norvegicus) (UniProt Q9R1A7). Put plainly: Rat pregnane X receptor (rPXR) activation by small molecules, qHTS assay (AID 1346983). Further: nearly all actives have a fitted effect of over 20% in size. Conditions: rPXR luciferase reporter cells, One-Glo luminescence, 24 h; stronger effect = higher value. Put shortly: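 Cell-based rPXR luciferase reporter assay, 2,000 cells per well, rested 5hr at 37 C before compound addition in DMSO, then 24 hr at 37 C. One-Glo reagent was added and luminescence read after 30 min at room temperature.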

Experiment [9] deals with Nuclear receptor subfamily 1 group I member 2 (Homo sapiens) (UniProt O75469). Put plainly: CYP3A4 induction through human pregnane X receptor (PXR) by small molecules, qHTS assay (AID 1346984). Further: nearly all actives have a fitted effect of over 40% in size. Put shortly:
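Steps: seed DPX-2 cells, 5 hr at 37C; pin-transfer compounds; 24 hr at 37C; add Luciferin-IPA (3uM final), 3 hr at 37C; add One-Glo, 30 min RT; read luminescence.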

Experiment [10] shares this target. Put plainly: Human pregnane X receptor (PXR) activation by small molecules, qHTS assay (AID 1346985). Further: nearly all actives have a fitted effect of over 40% in size. In outline: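 DPX-2 cells (HepG2 co-transfected with a PXR response element and a CYP3A4-promoter luciferase construct) were seeded at 2,000 per well, rested 5 hr at 37C, then exposed to DMSO-dissolved compounds for 24 hr. Activation was read as luciferase luminescence.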
On the % scale 0 is the no-effect control and ±100 the full control effect.

Thyrotropin-releasing hormone receptor (Homo sapiens), sequence (P34981 whole entry, looked up): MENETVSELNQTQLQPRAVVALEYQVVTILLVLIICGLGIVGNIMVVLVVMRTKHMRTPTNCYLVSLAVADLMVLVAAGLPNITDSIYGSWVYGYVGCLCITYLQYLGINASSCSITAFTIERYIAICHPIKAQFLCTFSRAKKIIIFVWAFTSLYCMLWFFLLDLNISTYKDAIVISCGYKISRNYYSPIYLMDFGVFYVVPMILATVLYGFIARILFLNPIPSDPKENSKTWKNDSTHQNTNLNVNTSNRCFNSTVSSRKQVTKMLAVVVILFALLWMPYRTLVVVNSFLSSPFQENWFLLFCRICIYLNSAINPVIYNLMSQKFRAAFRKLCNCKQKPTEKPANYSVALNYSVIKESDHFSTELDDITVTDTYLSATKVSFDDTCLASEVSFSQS
Nuclear receptor subfamily 1 group I member 2 (Rattus norvegicus), sequence (Q9R1A7 whole entry, looked up): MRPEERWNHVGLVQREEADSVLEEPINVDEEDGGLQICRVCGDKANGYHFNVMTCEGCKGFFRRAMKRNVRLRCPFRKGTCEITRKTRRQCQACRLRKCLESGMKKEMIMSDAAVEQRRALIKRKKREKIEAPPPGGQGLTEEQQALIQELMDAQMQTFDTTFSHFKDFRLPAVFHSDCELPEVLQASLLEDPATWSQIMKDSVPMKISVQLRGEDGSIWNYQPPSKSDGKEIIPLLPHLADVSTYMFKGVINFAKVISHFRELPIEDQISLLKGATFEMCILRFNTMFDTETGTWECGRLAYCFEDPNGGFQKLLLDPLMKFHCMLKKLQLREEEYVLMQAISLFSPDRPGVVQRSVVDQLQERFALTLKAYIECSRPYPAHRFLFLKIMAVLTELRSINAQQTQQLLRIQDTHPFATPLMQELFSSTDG
Nuclear receptor subfamily 1 group I member 2 (Homo sapiens), sequence (O75469 whole entry, looked up): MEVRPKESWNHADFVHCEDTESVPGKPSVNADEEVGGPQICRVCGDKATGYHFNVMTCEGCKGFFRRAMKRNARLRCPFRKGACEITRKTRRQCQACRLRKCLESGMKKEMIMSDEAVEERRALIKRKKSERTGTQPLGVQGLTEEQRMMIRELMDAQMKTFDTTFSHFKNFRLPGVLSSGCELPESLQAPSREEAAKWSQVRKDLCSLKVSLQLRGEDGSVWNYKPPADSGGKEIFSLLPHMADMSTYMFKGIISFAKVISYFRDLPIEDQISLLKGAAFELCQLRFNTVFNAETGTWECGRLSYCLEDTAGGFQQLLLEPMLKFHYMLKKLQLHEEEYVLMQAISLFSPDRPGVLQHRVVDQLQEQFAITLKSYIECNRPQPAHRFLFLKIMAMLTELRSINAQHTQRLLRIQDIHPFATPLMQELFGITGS

With `CCCCCCCCCCCCCCCCC`, the compound was classed as inactive in experiment [1] and in [5]. For the same compound, the Potency result in experiment [2], in experiment [3], in experiment [4], in experiment [6] and in experiment [7] was “inactive” throughout.

With `CCCCCOC(=O)CCCCC`, the compound was classed as inactive in experiment [1] and in experiment [5]. The Potency entry in [2], in experiment [3], in experiment [4], in experiment [6] and in [7] was “inactive” in each case.

As for `COc1ccccc1OCC(O)CN1CCN(CC(=O)Nc2c(C)cccc2C)CC1` (stereo unspecified), the call in [1] and in [5] was inactive. Also, the Potency entry in experiment [2], in experiment [3], in [4], in experiment [6] and in [7] was “inactive” in each case.

As to `O=S(O)CO`, the compound was classed as inactive in experiment [1] and in experiment [5]. The Potency entry in experiment [2], in [3], in [4], in experiment [6] and in [7] was “inactive” throughout.

For the compound `CC(C)CNCC(C)C`, the result in experiment [1] and in experiment [5] was inactive. Besides, the Potency result in experiment [2], in experiment [3], in experiment [4], in experiment [6] and in [7] was “inactive” throughout.

Turning to `CCCCC/C=C\CCC=O`, the result in experiment [1] and in [5] was inactive. For the same compound, the Potency entry in experiment [2], in experiment [3], in experiment [4], in experiment [6] and in [7] was “inactive” throughout.

In the case of `CC(=O)OC/C=C(\C)CC/C=C(\C)CCC=C(C)C`, the result in [1] and in experiment [5] was inactive. Further, the Potency result in [2], in experiment [3], in [4] and in experiment [6] was “inactive” each time. The Potency in experiment [7] was 61.1 µM (active) and inactive.

Consider `Cc1nc2c([nH]1)c(=O)n(C)c(=O)n2Cc1ccco1`, for which the outcome in experiment [1] and in experiment [5] was inactive. The Potency result in [2], in experiment [3], in [4], in experiment [6] and in [7] was “inactive” each time.

As to `Cc1cc2c(cc1S(N)(=O)=O)S(=O)(=O)CCC2`, the compound was called inactive in experiment [1] and in [5]. Moreover, the Potency result in [2], in experiment [3], in experiment [4], in experiment [6], in experiment [7] and in [9] was “inactive” throughout. For the same compound, the Potency entry in experiment [10] was “inactive”. Moreover, in experiment [8], the max activation is -2.16% (inactive).

As for `N=C(N)c1ccccc1`, the compound was classed as inactive in experiment [1] and in [5]. For the same compound, the Potency entry in [2], in [3], in [4], in [6] and in experiment [7] was “inactive” throughout.

On to `Cc1sccc1Br`, for which the compound was called inactive in experiment [1] and in experiment [5]. Also, the Potency entry in [2], in experiment [3], in experiment [4], in experiment [6] and in experiment [7] was “inactive” each time.

For the compound `CCO/C([O-])=N/c1c[n+](N2CCOCC2)no1`, the outcome in experiment [1] and in experiment [5] was inactive. Further, the Potency result in [2], in [3], in [4], in [6], in experiment [7] and in experiment [9] was “inactive” in each case. For the same compound, in experiment [10], the Potency entry is “inactive”. Further, in experiment [8], the max activation was 0.703% (inactive).

For the compound `N[C@H](C(=O)O)c1ccc(O)cc1`, the values for the activation in experiment [1] and in experiment [7] were 0.371% [at 11.8 µM] (inactive) and -2.7% [at 19 µM] (inactive), respectively. Besides, the values for the activity change, negative = cytotoxicity in experiment [2] and in [6] were 0.445% [at 19 µM] (inactive) and 0.561% [at 19 µM] (inactive), respectively. Also, in experiment [3], the caspase activation was -0.122% [at 19 µM] (inactive). For the same compound, the Potency result in experiment [4], in experiment [9] and in experiment [10] was “inactive” throughout. Further, the caspase-3/7 activation in experiment [5] is -0.938% [at 19 µM] (inactive). The max activation in experiment [8] is -1.63% (inactive).

On to `CCN1CCC[C@H]1CNC(=O)c1cc(S(N)(=O)=O)ccc1OC`, for which the outcome in experiment [1] and in experiment [5] was inactive. Further, the Potency result in experiment [2], in experiment [3], in [4] and in [6] was “inactive” each time. In addition, the max activation in experiment [8] is -2.59% (inactive).

`CCCCOCCOCCOCc1cc2c(cc1CCC)OCO2`: the outcome in [1] and in experiment [5] was inactive. Moreover, the Potency entry in experiment [2], in [3], in experiment [4] and in [6] was “inactive” throughout. In experiment [8], the max activation is -0.229% (inactive).

In the case of `C[N+](C)(C)CCCCCC[N+](C)(C)C`, the call in [1] and in experiment [5] was inactive. For the same compound, the Potency entry in experiment [2], in experiment [3], in experiment [4] and in experiment [6] was “inactive” throughout. Further, the max activation in experiment [8] is 0.135% (inactive).

On to `CC(C)(C)c1nnc(NS(=O)(=O)c2ccccc2)s1`, for which the result in [1] and in [5] was inactive. Also, the Potency result in [2], in [3], in experiment [4] and in experiment [6] was “inactive” each time. Besides, the Potency in experiment [7] is 11.9 µM (active).

On to `CCCN1CCCC[C@H]1C(=O)Nc1c(C)cccc1C`, for which the compound was classed as inactive in experiment [1] and in experiment [5]. The Potency entry in [2], in [3], in experiment [4] and in experiment [6] was “inactive” each time. Further, in [8], the max activation is 0.29% (inactive).

On to `Cc1c(NC(C)C)c(=O)n(-c2ccccc2)n1C`, for which the call in experiment [1] and in experiment [5] was inactive. Also, the Potency result in experiment [2], in experiment [3], in experiment [4], in experiment [6], in [7] and in [9] was “inactive” each time. In addition, in [10], the Potency result is “inactive”. Also, the max activation in experiment [8] is -1.85% (inactive).

For `CCN1CCC[C@H]1CNC(=O)c1c(O)c(Cl)cc(Cl)c1OC`, the compound was classed as inactive in [1] and in [5]. Moreover, the Potency entry in experiment [2], in experiment [3], in experiment [4], in [6] and in experiment [9] was “inactive” each time. The max activation in experiment [8] was -0.579% (inactive).

On to `C=CCOCC(CC)(CO)COCC=C`, for which the result in experiment [1] and in experiment [5] was inactive. In addition, the Potency result in experiment [2], in experiment [3], in [4], in [6] and in experiment [7] was “inactive” in each case.

As for `Cc1cnc(NS(=O)(=O)c2ccc(N)cc2)nc1`, the outcome in experiment [1] and in [5] was inactive. Further, the Potency result in [2], in experiment [3], in [4], in [6] and in experiment [7] was “inactive” each time.

Turning to `CCc1ccc(O)c(OC)c1`, the result in experiment [1] and in experiment [5] was inactive. Also, the Potency result in experiment [2], in experiment [3], in experiment [4], in [6] and in [7] was “inactive” throughout.

Turning to `NS(=O)(=O)c1cc(C(=O)O)cc(N2CCCC2)c1Oc1ccccc1`, the outcome in experiment [1] and in experiment [5] was inactive. For the same compound, the Potency result in experiment [2], in experiment [3], in [4], in experiment [6], in experiment [7] and in experiment [9] was “inactive” each time. Also, the Potency entry in experiment [10] is “inactive”. Moreover, in [8], the max activation was 1.61% (inactive).

Turning to `CC(=O)OCC(CCn1cnc2cnc(N)nc21)COC(C)=O`, the outcome in [1] and in [5] was inactive. The Potency result in experiment [2], in experiment [3], in [4], in [6], in [7] and in experiment [9] was “inactive” in each case. In addition, the Potency entry in [10] was “inactive”. For the same compound, in experiment [8], the max activation was -0.776% (inactive).

As for `C[C@H]1C[C@@H](O)CC(C)(C)C1`, the outcome in [1] and in [5] was inactive. Further, the Potency entry in experiment [2], in experiment [3], in experiment [4], in experiment [6] and in experiment [7] was “inactive” in each case.
